The record followed here is PubChem BioAssay.

Each structure is given as a SMILES string. Unmarked numbers belong to inactive results. Activity calls are given as the source filed them. Rule as the data show it, unless noted: active = inhibition above about 28%; inactive = the rest.

Assay [1] can be described thus: StAR promoter reporter inhibitors, counter-screen for LRH-1 inverse agonist project, cell-based, luminescence, high throughput (AID 651611). Particulars: StAR promoter luciferase reporter counterscreen, at 3.6 µM, hits give high values. (In general: Counterscreens check selectivity or assay interference.)
For assay [2], the target named is Nuclear receptor subfamily 5 group A member 2 (Homo sapiens) (UniProt O00482). The assay can be described thus: NR5A2 activity suppression in reporter cells – cell-based, luminescence, confirmation (AID 651613; in the data active = inhibition above about 42%;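 also: HEK293T cells co-transfected with LRH-1 and StAR promoter luciferase reporter; 0% = vehicle wells and 100% = parental cells lacking receptor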). Particulars: cell-based LRH-1 luciferase reporter, inverse agonism; at 3.6 µM; hits give high values.
Chain of Nuclear receptor subfamily 5 group A member 2 (Homo sapiens) (O00482 whole entry, looked up): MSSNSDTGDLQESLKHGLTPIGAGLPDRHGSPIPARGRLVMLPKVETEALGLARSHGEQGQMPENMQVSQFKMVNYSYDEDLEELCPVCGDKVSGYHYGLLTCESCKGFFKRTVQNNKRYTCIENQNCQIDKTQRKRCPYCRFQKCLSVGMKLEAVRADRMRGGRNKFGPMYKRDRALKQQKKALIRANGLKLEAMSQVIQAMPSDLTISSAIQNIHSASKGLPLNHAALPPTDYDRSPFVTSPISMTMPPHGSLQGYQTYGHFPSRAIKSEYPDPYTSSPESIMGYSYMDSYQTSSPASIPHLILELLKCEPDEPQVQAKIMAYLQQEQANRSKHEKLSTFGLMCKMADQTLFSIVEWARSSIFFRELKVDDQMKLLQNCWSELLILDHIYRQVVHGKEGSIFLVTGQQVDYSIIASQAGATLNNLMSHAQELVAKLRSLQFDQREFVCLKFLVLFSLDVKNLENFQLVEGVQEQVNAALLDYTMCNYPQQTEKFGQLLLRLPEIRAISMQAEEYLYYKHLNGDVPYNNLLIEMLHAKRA
Assay [3] deals with Steroidogenic factor 1 (Homo sapiens) (UniProt Q13285). The assay can be described thus: inverse agonism at SF1 nuclear receptor – cell-based, luminescence, high throughput, counter-screen for LRH-1 inverse agonist project (AID 651614; in the data active = inhibition above about 44%;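 also: cells cotransfected with StAR promoter reporter and SF1 expression vector; 0% = vehicle on cells with receptor and 100% = vehicle on cells lacking receptor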). The settings on record: cell-based SF1 luciferase reporter, at 3.6 µM, hits give high values.
Chain of Steroidogenic factor 1 (Homo sapiens) (Q13285 whole entry, looked up, the tested form may be a part): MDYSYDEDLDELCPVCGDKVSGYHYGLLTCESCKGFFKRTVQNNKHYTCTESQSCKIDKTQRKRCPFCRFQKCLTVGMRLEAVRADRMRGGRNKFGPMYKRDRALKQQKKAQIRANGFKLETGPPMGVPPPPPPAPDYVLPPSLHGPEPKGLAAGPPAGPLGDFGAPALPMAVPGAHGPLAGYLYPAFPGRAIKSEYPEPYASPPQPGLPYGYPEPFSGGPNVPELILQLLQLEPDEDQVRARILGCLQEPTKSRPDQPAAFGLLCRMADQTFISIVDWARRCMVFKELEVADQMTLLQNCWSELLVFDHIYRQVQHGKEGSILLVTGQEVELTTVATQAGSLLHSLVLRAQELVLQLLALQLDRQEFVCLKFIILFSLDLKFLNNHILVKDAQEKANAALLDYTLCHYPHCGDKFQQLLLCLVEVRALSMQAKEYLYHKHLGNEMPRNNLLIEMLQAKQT
The nature of assay [4]: compounds suppressing VP16-driven luciferase signal – cell-based, luminescence, high throughput, counter-screen for LRH-1 inverse agonist project (AID 651615; in the data active = inhibition above about 33%). The settings on record: Gal4-VP16 luciferase reporter cells, at 3.6 µM, hits give high values.

What is called inhibition is the relative decrease from the control value, in per cent. `COc1ccc(-c2nnnn2-c2ccccc2OC)cc1`: the inhibition in assay [1] is 8.71%; in assay [2], 53.8% (active); in assay [3], 54.3% (active); in assay [4] it was 0.37%.
In the same order, the values of `O=C(Nc1nnc(C2=COCCO2)o1)c1ccc([N+](=O)[O-])s1` are 18.6%, 49.4% (active), 40.3% and -6.2%.
On to `CS(=O)(=O)N1CCc2cc(-c3csc(NC(=O)Cc4cccs4)n3)ccc21`, for which the inhibition in assay [1] is 12.6%; in assay [2], 53.8% (active); in assay [3] it was 39.9%; in assay [4], 42.8% (active).
For `COc1cc(OC)cc(C(=O)N[C@H](C(=O)OCC(=O)Nc2ccc3c(c2)OCO3)C(C)C)c1`, in that order: 14.4%, 48.1% (active), 45.9% (active) and -4.48%.
`CCCc1nnc2n1N=C(c1ccc(OC)c(OC)c1)CS2`: the inhibition is 4.71% in assay [1], 38.7% in assay [2], 26.3% in assay [3] and -24.8% in assay [4].
In the same order, the values of `CCn1c2ccccc2c2cc(/C=N/n3c(-c4cc(C)[nH]n4)n[nH]c3=S)ccc21` are 11.8%, 4.98%, 31.7% and 7.75%.
For `COc1cccc2c1C(=O)c1c(O)c3c(c(O)c1C2=O)C[C@@](O)(C(C)=O)C[C@@H]3O[C@H]1C[C@H](N)[C@H](O)[C@H](C)O1`, in that order: 76.5% (active), 104% (active), 94.4% (active) and 94% (active).
In the same order, the values of `COc1ccc(-c2cc(NC=O)c3ncc(-c4ccc(C(C)=O)cc4)n3c2)cn1` are 41.6% (active), 66% (active), 59% (active) and -15.1%.
